The results in this text go back to ChEMBL document CHEMBL4513216, “Probing the Open Global Health Chemical Diversity Library for Multistage-Active Starting Points for Next-Generation Antimalarials” (ACS Infect Dis, 2020).

Each structure is given as a SMILES string. Hit rate of the full screen: of about 69,000 compounds, about 8,600 (12%) showed an effect of 50% or more. This excerpt belongs to a sample that is enriched for strong results.

In the assay the test system is Plasmodium berghei. Put plainly: Screen against P. berghei liver stage (PbLuc), transformed with Luciferase, at 10uM. The assay is classed as functional, HepG2. Particulars: tested at 10 uM.
Turning to `CC(C)c1n[nH]c(C(=O)Nc2cc[nH]n2)c1Br`, the INHIBITION worked out at 55.9%.

For `CCn1cc(Br)c(C(=O)NCc2cnn(C)c2)n1`, the INHIBITION is recorded as -13.2%.

Turning to `CCc1c(C(=O)N2CCCC(N(C)C)C2)cnn1C(C)(C)C` (stereo not given), the INHIBITION is listed as 5.7%.

`CC(CO)CN(Cc1ccccc1)C(=O)c1csc(CN(C)C)n1` (stereo not given): the INHIBITION came to 13.7%.

Regarding `O=S(=O)(NCC1(c2cccs2)CCOCC1)c1cccnc1`, the INHIBITION is -115%.

Turning to `COc1cccc(NC(=O)N2CC[C@@H]3CN(C)S(=O)(=O)[C@@H]3CC2)c1`, the INHIBITION is on record as 55.4%.

Turning to `O=C(Nc1ccccc1)N1CC(C(=O)N2CCCC2)C2(CCOCC2)C1` (stereo not given), the INHIBITION was -9.71%.

In the case of `CCN(CCO)C[C@@H]1CN(C(=O)c2sc3ccccc3c2C)C[C@@H]1CO`, the INHIBITION is reported as 47.6%.

As for `O=C(O)c1ccccc1-c1ccc(CN2CCC(CO)C2)cc1` (stereo not given), the INHIBITION was -12.3%.

In the case of `Cc1cnc(N2CCCC3(CCCN3CC(=O)N(C)C)C2)nc1` (stereo not given), the INHIBITION stood at 79.2%.

As for `CN1CCN2C[C@@H](CO)[C@H](c3ccccc3)[C@H]2C1`, the INHIBITION is 17.7%.

Regarding `Cc1cc(C(=O)N2CC[C@@H](O)[C@@H]2Cc2ccccc2)no1`, the INHIBITION is 2.58%.

`c1ccc(-c2cnc(CN(Cc3cccnc3)CC3CCCO3)o2)cc1` (stereo not given): the INHIBITION is -5.26%.

As for `CCCn1ncc(CN2C[C@@H]3CCCN3C[C@@H]2Cc2ccccc2)c1C`, the INHIBITION is 29.3%.

For the compound `Fc1ccccc1CN1CCCC2(CCN(c3ncccn3)C2)C1` (stereo not given), the INHIBITION came out at 74.9%.

Consider `CN1CCc2ncc(CNc3cc(N(C)C)ncn3)n2CC1`, for which the INHIBITION stood at 21.6%.

Take `CN(C)CCCNc1ncnc2cccc(F)c12`: the INHIBITION turned out to be 41.8%.

Consider `Cc1cc(C(=O)N[C@H]2CN(CCC(N)=O)C[C@@H]2C2CC2)sc1C`, for which the INHIBITION is 50.5%.

`Cc1cc(C)n(CC2CCCCN2CC(=O)Nc2nncs2)n1` (stereo not given): the INHIBITION is given as 11.1%.

Regarding `O=S(=O)(NCc1ccnc(-n2ccnc2)c1)c1cncc(F)c1`, the INHIBITION was 2.93%.

For the compound `O=C(NCc1cn2c(n1)SCC2)c1ccc(CN2CCCCC2)cc1`, the INHIBITION was found to be 29.2%.

In the case of `COCCOc1ccccc1CNCc1c(C)nn(C)c1N(C)C`, the INHIBITION was determined as -2.44%.

In the case of `Cc1cc(C)n(C2CCCN(C(=O)c3cn4cccnc4n3)C2)n1` (stereo not given), the INHIBITION stood at 31.9%.

As for `CC1CCCCN1C(=O)c1ccn(COc2ccc(F)cc2)n1` (stereo not given), the INHIBITION amounted to -3.11%.

For the compound `CCOC(=O)N1CCN(C(=O)c2cc(OCC)c3ccoc3c2)CC1`, the INHIBITION is listed as 58.2%.

For the compound `CCn1cc(S(=O)(=O)N2CCCC3(CC=CNC3=O)C2)cn1` (stereo not given), the INHIBITION is recorded as 28.5%.

Consider `Cn1ncc2c(NC3CCC3)nc(-c3ccncc3)nc21`, for which the INHIBITION came out at 33.7%.

Consider `Cc1nc(CN2C(=O)C[C@@H]3[C@@H]2CCN3Cc2cnn(C)c2)cs1`, for which the INHIBITION is on record as -8.51%.

For the compound `NC(=O)NC(CC(=O)N1CCc2sccc2C1)c1cccc(Br)c1` (stereo not given), the INHIBITION was determined as 14.9%.

Consider `COCCN1CCC(NC(=O)C(C)C)CC1`, for which the INHIBITION stood at -34.4%.

Regarding `Cn1c(CN2CCC(N3CCNC3=O)CC2)cc(=O)n(C)c1=O`, the INHIBITION is on record as 29%.

For the compound `CCCS(=O)(=O)NCC(C)c1ccc(F)c(F)c1` (stereo not given), the INHIBITION came to 10%.

For `CCCn1nc(C)c(C(=O)N(C)[C@@H]2CC[C@@H](N3CCCC3)[C@@H]2O)c1C`, the INHIBITION is 32%.

Take `O=C(c1ccncc1)N1CCC2(CC1)C(=O)Nc1ccccc12`: the INHIBITION amounted to -16.9%.

Turning to `COC1CN(C(=O)CC(C)C)CCC(=O)N(C)c2ccccc21` (stereo not given), the INHIBITION is listed as 1.8%.

`Cc1c(Br)cccc1C(=O)NCC1CCNCC1`: the INHIBITION is 39.7%.

For `CC(O)c1cccc(N2CCC3(CCC(=O)N(C4CCCC4)C3)CC2)n1` (stereo not given), the INHIBITION amounted to -9.31%.

As for `Cc1nc(CN2CCCC(CCc3c(F)cccc3F)C2)c[nH]1` (stereo not given), the INHIBITION is reported as 25.1%.

Consider `O=C(NCCc1nnc2n1CCC2)NCC1(c2ccccc2F)CC1`, for which the INHIBITION was found to be 33.8%.

Regarding `CN(Cc1cc(Br)cs1)Cc1nnsc1Cl`, the INHIBITION worked out at 46.3%.

`N#Cc1ccccc1N1CCCN(C(=O)CCc2ccsc2)CC1`: the INHIBITION is reported as 19.2%.

In the case of `O=C(c1cccc(CNCC=Cc2ccccc2)c1)N1CCCC1`, the INHIBITION came out at 58.5%.

As for `O=c1c(-c2ccnc(N3CCC[C@H]3CO)n2)cnc2sccn12`, the INHIBITION was -4.82%.

As for `COc1cccc(CN2CCCC2c2cccc(F)c2)c1OC` (stereo not given), the INHIBITION was 1.45%.

`CC[C@H](C)Nc1nccc(-c2cnc3sc(C)cn3c2=O)n1`: the INHIBITION is reported as 39.7%.

Consider `COc1cccc(NC(=O)CN(C(C)C)C2CC2)c1`, for which the INHIBITION is 20%.

`Cc1nccc([C@@H]2C[C@@H]3CCN(Cc4cccs4)C[C@H]3O2)n1`: the INHIBITION is reported as -32.6%.

`CCN(CC)C(=O)N1CCN(CCc2ccncc2)CC1`: the INHIBITION was 15.5%.

For `CCOC(=O)C1CCN(C(=O)CN2CCCC2c2ccsc2)CC1` (stereo not given), the INHIBITION amounted to 54.6%.

For `Cc1cc(C(=O)NCCC(C)C)ccc1NS(C)(=O)=O`, the INHIBITION was 65.6%.

Take `C[C@]1(O)CN(CCO)CC[C@@H]1Oc1cccc(F)c1`: the INHIBITION is on record as 59%.

Turning to `C[C@@H]1CN(C2(C(=O)N3CCSCC3)Cc3ccccc3C2)C[C@H](C)O1`, the INHIBITION was found to be 73.9%.

As to `CC(C)OCCN1CCC(Nc2nccnc2C#N)CC1`, the INHIBITION is recorded as 33.1%.

In the case of `Cn1cnnc1C1CCCN(C(=O)c2cc(C3CC3)on2)C1` (stereo not given), the INHIBITION is 5.15%.

For the compound `c1cc2nc(C3CCN(CC4CC4)CC3)nn2cc1N1CCCC1`, the INHIBITION stood at 8.47%.

Consider `Cc1nnc2n1CCN(C(=O)c1cnc(C3CC3)s1)C2`, for which the INHIBITION turned out to be 53.9%.

In the case of `Cc1ncccc1CNCC1CCCN1c1cccnn1` (stereo not given), the INHIBITION turned out to be 7.67%.

For the compound `Cc1noc([C@@]23CCO[C@@H]2CCN(C(=O)c2cc(C)on2)C3)n1`, the INHIBITION turned out to be 61.9%.

`CNC(=O)C1CN(C(C)C)CCN1c1nc(C)cc(C)n1` (stereo not given): the INHIBITION amounted to 3.48%.

As to `Cc1ccc(OCC2CCCN(C(=O)c3csc(CN(C)C)n3)C2)cc1` (stereo not given), the INHIBITION is reported as 31%.

`Cc1ccc(C2(O)CCN(C(=O)CCn3ccc(=O)[nH]c3=O)CC2)nc1`: the INHIBITION is recorded as 82%.

As to `O=C(Cn1cc(-c2ccccc2)ncc1=O)Nc1nnc[nH]1`, the INHIBITION was 13%.

On to `CC(NC(=O)CN1C=Nc2ccccc2S1(=O)=O)c1ccccc1` (stereo not given), for which the INHIBITION was -18.5%.

In the case of `Cc1cc(F)ccc1C(=O)N1CCN(C)C2(CCC(=O)N(C)CC2)C1` (stereo not given), the INHIBITION is listed as 25.8%.

`CN(C)c1ncccc1CNC(=O)N1CCCC1c1cccs1` (stereo not given): the INHIBITION is listed as 4.71%.

As to `CCC(C)Oc1cc(C(=O)Nc2nnc(C(C)C)[nH]2)ccn1` (stereo not given), the INHIBITION was found to be 42.6%.

In the case of `COCCN1CCC(CN(CC2CCCO2)C(=O)Cn2cccn2)CC1` (stereo not given), the INHIBITION is 15.4%.

Take `Cc1n[nH]c(CN2CCN(CC3CC3)[C@@H]3CS(=O)(=O)C[C@@H]32)n1`: the INHIBITION was 55.9%.

In the case of `CC(=O)Nc1nc(C(=O)NCCOc2ccc(C)cc2)cs1`, the INHIBITION was 49.2%.

For the compound `CC(=O)N1CCC(NC(=O)c2cc(S(N)(=O)=O)ccc2C)CC1`, the INHIBITION was found to be -21.3%.
